Where “and” joins values, the source holds several entries; their conditions need not be identical. Equal entries are not always repeated. The source holds several records for some structures; these can differ, active in one and inactive in another. Calls of active or inactive are those of the source. Rule for the calls: active = hit-call score of the fitted dose curve at least 0.9, where 1 is the maximum; inactive = score below 0.9.

Sequence of Transcription factor Sp1 (Homo sapiens) (P08047 whole entry, looked up): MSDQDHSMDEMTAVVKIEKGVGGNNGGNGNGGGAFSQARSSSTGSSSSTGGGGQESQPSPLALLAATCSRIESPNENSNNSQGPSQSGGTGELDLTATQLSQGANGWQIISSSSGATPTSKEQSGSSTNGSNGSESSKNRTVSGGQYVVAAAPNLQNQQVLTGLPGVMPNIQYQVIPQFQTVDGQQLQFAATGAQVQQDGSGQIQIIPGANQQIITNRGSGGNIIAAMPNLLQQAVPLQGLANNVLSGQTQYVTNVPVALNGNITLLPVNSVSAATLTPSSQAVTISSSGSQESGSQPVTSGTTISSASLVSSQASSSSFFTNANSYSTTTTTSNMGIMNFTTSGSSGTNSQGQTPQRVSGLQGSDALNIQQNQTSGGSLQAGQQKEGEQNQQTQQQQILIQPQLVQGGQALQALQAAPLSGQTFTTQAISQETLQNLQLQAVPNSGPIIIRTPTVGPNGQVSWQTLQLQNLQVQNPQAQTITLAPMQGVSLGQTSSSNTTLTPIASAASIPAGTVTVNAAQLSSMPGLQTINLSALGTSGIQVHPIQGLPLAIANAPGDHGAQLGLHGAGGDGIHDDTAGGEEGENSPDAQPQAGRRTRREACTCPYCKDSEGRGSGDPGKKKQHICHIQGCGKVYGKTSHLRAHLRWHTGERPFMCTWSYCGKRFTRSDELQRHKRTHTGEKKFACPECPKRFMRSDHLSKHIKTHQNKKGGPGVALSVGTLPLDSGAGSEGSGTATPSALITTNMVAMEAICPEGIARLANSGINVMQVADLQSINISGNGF

This assay has as its target Transcription factor Sp1 (Homo sapiens) (UniProt P08047). The assay is described as follows: ATG_Sp1_CIS: Attagene CIS-FACTORIAL HepG2 Assay for human Specificity Protein 1 (Sp1) (AID 2282961). The settings on record: HepG2 Sp1 cis-reporter transcription, actives raise or lower the signal. The procedure:
ATG_CIS is a cell-based, multiplexed-readout assay that uses HepG2, a human liver cell line, with measurements taken at 24 hours after chemical dosing in a 24-well plate.ATG_Sp1_CIS is one of 52 assay component(s) measured or calculated from the ATG_CIS assay. It is designed to make measurements of mRNA induction, a form of inducible reporter, as detected with fluorescence intensity signals by Reverse transcription polymerase chain reaction (RT-PCR) and Capillary electrophoresis technology.Data from the assay component ATG_Sp1_CIS was analyzed into 1 assay endpoint. This assay endpoint, ATG_Sp1_CIS, was analyzed with bidirectional fitting relative to DMSO as the negative control and baseline of activity. Using a type of inducible reporter, measures of mRNA for gain or loss-of-signal activity can be used to understand the reporter gene at the transcription factor-level as they relate to the gene SP1. Furthermore, this assay endpoint can be referred to as a primary readout, because this assay has produced multiple assay endpoints where this one serves a reporter gene function. To generalize the intended target to other relatable targets, this assay endpoint is annotated to the dna binding intended target family, where the subfamily is zinc finger.
Human liver HepG2 cells are transiently transfected with multiple reporter transcription units (MRTUs) in 6-well plates using FuGene 6 reagent (Roche; 3 ml FuGene/1 mg DNA). The MRTU constructs are regulated by a cis-regulating element (promoter). […] A major difference between the CIS and TRANS system is that in CIS activities of endogenous TFs are measured, whereas the TRANS assay evaluates changes in activities of exogenous, chimeric NR-Gal4 proteins. […] At the end of 24 hour incubation, total RNA was isolated using TriZol reagent (Invitrogen). The isolated RNA is then reverse-transcribed using oligo(dT) primer and Mo-MLV reverse transcriptase (Invitrogen) with DNAse I (Ambion) treatment for 30 min. The one-tenth of the produced cDNA was amplified by PCR using Taq DNA polymerase (Invitrogen) and two reporter sequence-specific primers. The PCR products were fluorescently labeled by primer extension with 6-arboxyfluorescein (6-FAM) 5'-labeled reporter sequence-specific primer (2 min at 95 C, 20 s at 68 C and 10 min at 72 C) and these products were digested with 5U of HpaI (New England Biolabs) for 2h at 37 C. The fragments were purified using Qiaquick PCR columns (Qiagen), analyzed on an ABI 3130xL genetic analyzer (Applied Biosystems) with peak positions identified by using a set of X-rhodamine (ROX)-labeled MapMarker1000 molecular weight standards (BioVentures). The raw capillary electrophoresis data was processed using Attagraph software (Attagene).
For the compound `Cc1c(C)c2c(c(C)c1O)CCC(C)(COc1ccc(CC3SC(=O)NC3=O)cc1)O2` (stereo not given), the outcome was inactive.

Consider `CN(C)CCCN1c2ccccc2Sc2ccc(Cl)cc21`, for which the compound was classed as inactive.

By AC50 is commonly meant the midpoint of the concentration-response curve, whichever way the signal moves. With `O=C1OC(c2ccc(O)cc2)(c2ccc(O)cc2)c2ccccc21`, the AC50 was 41.2 µM (active).

Take `O=C1O[C@H]([C@H](O)CO)C(O)=C1O`: the result was inactive.

Take `CC(COCC(C)OC(=O)c1ccccc1)OC(=O)c1ccccc1` (stereo not given): the call was inactive.

As to `Cc1ccc(-c2cc(C(F)(F)F)nn2-c2ccc(S(N)(=O)=O)cc2)cc1`, the call was inactive.

With `CC1=C(C)S(=O)(=O)CCS1(=O)=O`, the compound was classed as inactive.

Take `CC(C)c1cccc(C(C)C)c1NC(=O)NS(=O)(=O)c1cc(C(C)(C)O)co1`: the outcome was inactive.

Turning to `CC(=O)CC(c1ccccc1)c1c(O)c2ccccc2oc1=O` (stereo not given), the outcome was inactive.

Consider `CC(=O)O[C@]1(C(C)=O)CC[C@H]2[C@@H]3C=C(Cl)C4=CC(=O)[C@@H]5C[C@@H]5[C@]4(C)[C@H]3CC[C@@]21C`, for which the compound was called inactive; the AC50 is 154 µM (active) and 170 µM (active).

`C=CCc1ccc(OC)c(OC)c1`: the call was inactive.

As to `CCOCCOCCO`, the outcome was inactive.

`NC=O`: the outcome was inactive.

For `Cc1ccc(C(C)(C)C)c(O)c1`, the AC50 is 100 µM (active).

On to `NC1CCCCC1`, for which the compound was called inactive.

As to `O=C1CCCCC1`, the result was inactive.

Regarding `CN(C)C(=O)NC1(c2ccccc2)CCN(CC[C@@]2(c3ccc(F)c(F)c3)CN(C(=O)c3ccccc3)CCO2)CC1`, the outcome was inactive.

For the compound `CC(=O)S[C@H](C(=O)N[C@H]1Cc2ccccc2[C@H]2CCC[C@@H](C(=O)O)N2C1=O)C(C)C`, the compound was called inactive.

For `N[C@@H](Cc1c[nH]c2ccccc12)C(=O)O`, the compound was classed as inactive.

Take `CCc1nc(N)nc(N)c1-c1ccc(Cl)cc1`: the outcome was inactive.

For `COc1ccc(OC(F)(F)F)cc1CN[C@H]1CCCN[C@H]1c1ccccc1`, the call was inactive.

`COC(=O)[C@H]1[C@H]2C[C@@H]3c4[nH]c5cc(OC)ccc5c4CCN3C[C@H]2C[C@@H](OC(=O)c2cc(OC)c(OC)c(OC)c2)[C@@H]1OC`: the outcome was inactive.

With `CCCCCCCCCCCCCCCCO`, the call was inactive.

With `NCCOCCOCCN`, the outcome was inactive.

For the compound `S=c1[nH]c2ccccc2s1`, the AC50 was 42.5 µM (active).

For `C#CC(O)C(CC)CCCC` (stereo not given), the AC50 was 154 µM (active).

With `CCCC(=O)O`, the outcome was inactive.

On to `CCCCCCC(C=O)=Cc1ccccc1`, for which the AC50 was 129 µM (active) and 60 µM (active).

As to `O=NO`, the compound was classed as inactive.

Regarding `Cn1cnc2c1c(=O)[nH]c(=O)n2C`, the call was inactive.

As for `Nc1nc(Cl)nc2c1ncn2[C@H]1C[C@H](O)[C@@H](CO)O1`, the call was inactive.

As to `COc1ccc(C(=O)Nc2nc3ccccc3c(NCc3ccccc3)c2C#N)cc1`, the call was inactive.

Regarding `O=C1NC(=O)C(c2ccccc2)(c2ccccc2)N1`, the compound was called inactive.

`O=Cc1ccccc1C=O`: the outcome was inactive.

As to `CCCCC(CC)COP(=O)(OCC(CC)CCCC)OCC(CC)CCCC` (stereo not given), the compound was classed as inactive.

In the case of `O=C(N[C@@H](c1ccccc1)[C@@H]1CCCCN1)c1cccc(C(F)(F)F)c1Cl`, the AC50 was 42.7 µM (active).

`C/C=C/C=C/C(=O)O`: the outcome was inactive.

For `Cc1cc(Cc2ccc(N)c(C)c2)ccc1N`, the compound was classed as inactive.

`CCCCOC(=O)CCCCC(=O)OCCCC`: the outcome was inactive.

Source of the values: PubChem BioAssay (EPA / NIEHS).
